Screening results: PubChem, several laboratories
Compounds with a hit are over-represented: about 3.7% of the library has one in this group of screens.
TIM10 inh = inhibits growth of TIM10 yeast strain. S. cerevisiae TIM10 strain growth, BacTiter-Glo luminescence, 24 h. inhibition, % at 10 µM. 330,000 tested, 1.4% active. AID 463195;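 active = inhibition of 40% or more at the single tested concentration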;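 note: wild-type TIM10 isogenic control strain grown at permissive 25 °C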
tim10-1 inh = tim10-1 yeast growth inhibition; S. cerevisiae tim10-1 ts strain growth, BacTiter-Glo, 24 h; inhibition, % at 20 µM; 330,000 tested, 2.2% active; AID 463190;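 active = inhibition of at least 40%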;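 note: mutant grown at 25 °C; 0% = DMSO wells with yeast and 100% = wells holding no yeast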
PfHsp90 set2 = growth inhibition of yeast expressing Plasmodium Hsp90. AID 504621. inhibition, % at 9.4 µM. 310,000 tested, 0.32% active. S. cerevisiae expressing PfHsp90, BacTiter-Glo ATP, 48 h; yeast lacking PDR1 and PDR3 efflux regulators;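 active = every replicate shows inhibition above about 80%, whatever the replicate mean, limit read from the data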;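 note: 0% = DMSO neutral controls and 100% = 20 µM radicicol positive controls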
tim23-1 inh = inhibits growth of tim23-1 mutant yeast. S. cerevisiae tim23-1 growth, BacTiter-Glo luminescence, 24 h. inhibition, % at 20 µM. 330,000 tested, 1.3% active. AID 463212;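 active = growth inhibition of the mutant yeast at or above 50%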;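 note: temperature-sensitive mutant grown at 25 °C; plate controls were DMSO-treated mutant yeast for no effect and medium wells lacking yeast for full effect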
NALP3 yeast inh = blocks the NALP3 inflammasome reconstituted in yeast; 330,000 tested, 0.39% active; inhibition, % at 10 µM; AID 2825; Yeast reconstituted NLRP3/ASC/caspase-1, beta-gal luminescence, 24 h;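 active = inhibition of 50% or more; inactive = inhibition below 50%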;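 note: plate controls were induced DMSO wells for no effect and uninduced yeast grown without galactose for full effect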
tim10-1 confirm = confirmation of tim10-1 mutant yeast growth inhibitors; shares compounds with tim10-1 inh; 7,400 tested, 56% active; S. cerevisiae tim10-1 ts strain growth, BacTiter-Glo, 24 h; inhibition, % at 20 µM; AID 463213;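 active = inhibition of yeast growth at or above a set limit in either of two repeat tests at 20 µM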;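 note: tim10-1 mutant grown at permissive 25 °C to find synthetic lethal compounds; 0% = DMSO yeast wells and 100% = medium wells without yeast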
* hit, by the source's call; nt = no result given.

SMILES	TIM10 inh	tim10-1 inh	PfHsp90 set2	tim23-1 inh	NALP3 yeast inh	tim10-1 confirm
CN(C(=O)CC1C(=O)NCCN1Cc1cccc(C(F)(F)F)c1)C1CCOCC1 (centres undefined)	-3	-11	-105	-1	3	nt
COc1ccc(N2CCN(C(c3ccccc3OC)c3nnnn3Cc3ccco3)CC2)cc1 (centres undefined)	4	40*	4	13	7	22
c1ccc2c(c1)ccc1nnc(SCc3ccc4c(c3)OCCO4)n12	16	45*	-9	40	22	29*
O=C(c1cc(C2CC2)nn1-c1ccccc1)N1CCN(c2ccccn2)CC1	13	42*	-23	30	18	4
CC(=O)N(Cc1ccccc1)C1CC(=O)N(Cc2ccccc2)C1=O (centres undefined)	nt	nt	-19	nt	nt	nt
CCOC(=O)c1cc(-c2ccncc2)nc2c1c(C)nn2-c1ccccn1	34	45*	-36	45	-4	34*
Cc1cccc[n+]1CC(=O)c1ccc(NC(=O)c2ccccc2)cc1	14	8	-1	2	7	nt
Cn1c(SCC(=O)NCCc2ccccc2)nnc1C1CCCCC1	5	-8	-35	7	3	nt
C/C(=N\Nc1cccc(C(F)(F)F)c1)c1ccc(O)cc1	9	45*	9	16	-8	-10
O=C(COc1ncnc2cc(Cl)ccc12)c1ccc2c(c1)OCCO2	-4	-24	-12	3	13	nt
CCC1=NN2C(=N)/C(=C\c3cccn3-c3cccc(Cl)c3)C(=O)N=C2S1	35	46*	7	37	14	37*
CCc1cc(-c2n[nH]c(=S)n2-c2cccc(C)c2)cs1	22	43*	-17	36	14	30*
O=C(CCN1C(=O)/C(=C/c2ccccc2)SC1=S)N1CCCCCC1	33	44*	-5	50	34	36*
COc1ccc(C(=O)NC2CC2)cc1OC1CCN(Cc2cc(C)c(C)cc2C)CC1	3	13	-22	16	14	nt
c1ccc(-c2nc3nc4ccccc4nc3n2Cc2ccco2)cc1	20	41*	4	42	2	25
Cc1ccc(C2=N/C(=C\c3cccs3)C(=O)N2Nc2ccccc2)cc1	16	29	-47	40	17	nt
CCCCN(Cc1ccco1)C(=O)C1CCCN(c2ncnc3c2nc2n3CCCCC2)C1 (centres undefined)	15	41*	-11	34	9	-2
CC(C)Cn1c(=O)c2c(nc3n2CC(C)CN3Cc2ccccc2)n(C)c1=O (centres undefined)	8	40*	-27	30	16	7
O=C(O)COc1ccccc1/C=C1\C(=O)Nc2ccc(Br)cc21	9	13	35	8	29	nt
Cc1nc2ccc(S(=O)(=O)NCC(=O)NCCc3ccc(Cl)cc3)cc2s1	-1	16	0	8	9	nt
Cc1cc(NS(=O)(=O)c2ccc(NC(=O)NC3CCCCC3)cc2)no1	-11	11	nt	-3	-1	nt
C/C(=N/NC(=O)c1ccc(Br)o1)c1cccc(NC(=O)c2ccc(F)cc2)c1	29	49*	nt	40	19	40*
O=S(=O)(c1ccc(N2CCC(c3ccc(Cl)cc3)=N2)cc1)N(CCO)CCO	27	55*	-5	37	4	48*
O=[N+]([O-])CC(c1ccccc1)P(=O)(c1ccccc1)c1ccccc1 (centres undefined)	0	41*	-7	28	-2	14
CCC1CCCCN1c1cc(C)nc2cc(-c3cccc(C)c3)nn12 (centres undefined)	23	42*	-25	21	8	9
SMILES	TIM10 inh	tim10-1 inh	PfHsp90 set2	tim23-1 inh	NALP3 yeast inh	tim10-1 confirm
Cc1cccc(NC(=O)/C(C#N)=C/c2ccccc2O)n1	11	22	4	15	4	nt
C/C(=N\NC(=S)Nc1ccc(C)cc1)c1cccc(N)c1	36	42*	-19	1	7	21
Cc1ccc(COC(=O)c2cc(S(=O)(=O)N3CCOCC3)ccc2C)cc1	17	21	nt	35	9	nt
CCc1ccccc1NC(=O)CCc1c(C)nn(-c2ccc(N3CCOCC3)nn2)c1C	12	62*	-62	10	10	-9
Clc1ccc(Cn2c(-c3cccnc3Cl)nc3ccccc32)cc1	7	43*	1	31	15	26
CN1C[C@H]2CON(C)[C@H]2C[C@H]1c1cccc(-c2ccccc2)c1	nt	nt	-21	nt	nt	nt
COc1cccc(CC(=O)OCC(=O)NNC(=O)c2ccc(Br)cc2)c1	-11	0	0	-2	30	nt
CC(Sc1nc2ccccc2c(=O)n1C)C(=O)N(C)C1CCCCC1 (centres undefined)	4	11	-8	24	-1	nt
Cc1ccccc1N=C1NN=C(c2ccccc2F)CS1	6	42*	-8	15	-1	22
Cc1cc2c(sc3c(C)ccc(C)c32)c(C)n1	14	48*	-6	45	13	18
O=S(=O)(c1ccc(SCCOc2ccc(Br)cc2)nc1)N1CCCC1	7	17	-3	18	12	nt
O=C(O)c1ccc2c(c1)C(=O)N(CCc1c[nH]c3ccccc13)C2=O	11	98*	9	8	9	-11
O=C(c1ccc(F)cc1)c1ccc(CN2C(=O)c3ccccc3C2=O)o1	30	30	9	4	1	nt
OCCCNc1nc(-c2ccccc2)c2cc(Br)ccc2n1	17	48*	-69	32	30	36*
COCCn1c(SCC(=O)N2CCCCCC2)nnc1-c1ccco1	-4	-5	19	-5	6	nt
CCn1nc(C)c(NC(=O)c2cnn3c(C(F)F)cc(-c4ccccc4)nc23)c1C	19	42*	-31	19	1	16
Cc1ccc(Cn2c(=O)sc3ccccc3c2=O)cc1	10	8	8	18	49	nt
CCCCOC(=O)n1c(SCC(=O)N(C)C)nc2ccccc21	-14	41*	-7	11	14	7
CCC(=O)NC(=S)Nc1ccc(NC(=O)COc2ccc(Cl)cc2Cl)cc1	34	26	-7	13	-2	nt
CC(=O)NC1C(=O)Nc2c(C)cc(C)cc21 (centres undefined)	7	4	17	9	13	nt
N#Cc1c(-c2ccco2)cc(C2CC2)nc1N	19	20	-33	25	10	nt
CCOC(=O)CCc1c(C)n(CC)c2cc(-c3ccccc3OC)nn2c1=O	32	42*	22	21	-11	25
O=[N+]([O-])c1cc(/C=N/O)ccc1Oc1ccccc1Cl	27	55*	106*	33	20	42*
